ELG1 repair inh = ELG1-dependent DNA repair inhibition. HEK293T ELG1-luciferase reporter, luminescence, 16 h; DNA damage induced by 5-fluorouridine. Potency, µM (highest dose often 46.1 µM), for inactives: at the highest dose activity change, negative = inhibition, usual class: inhibitors. 330,000 compounds, 2.3% hits; also: potency is read from the fitted curve at half-maximal effect; nearly all actives have a fitted effect of over 55% in size
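Reporter activity after DNA damage by 5-fluorouridine is monitored. Compound-treated cells incubate 16 hr at 37 °C, then ONE-Glo is added for 30 min before luminescence reading.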
DT40 TDP1 no CPT = qHTS for Inhibitors of human tyrosyl-DNA phosphodiesterase 1 (TDP1): qHTS in cells in absence of CPT | DT40 Tdp1-/- hTDP1 cells, no CPT, ATP luminescence, 48 h | Potency, µM (titrated, usually from 46.2 µM), for inactives: at the highest dose activity change, negative = growth inhibition, actives largely listed as inhibitors | 420,000 compounds, 15% hits; also: potency is read from the fitted curve at half-maximal effect; nearly all actives have a fitted effect of over 55% in size
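Camptothecin absent (DMSO only). Human TDP1-complemented DT40 knockout cells, 400 cells/well, 37 °C for minimum 48 hr; ATP measured via CellTiter-Glo, 30 min dark incubation, luminescence.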
VP16 counter = Gal4-VP16 reporter inhibition counter-screen; Drosophila S2 Gal4-VP16 UAS-luciferase, luminescence, 20 h; Potency, µM (highest dose often 53.6 µM), for inactives: top-dose activity, negative = inhibition, hits mostly inhibitors; 310,000 compounds, 3.5% hits; AID 2546;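 also: Gal4-VP16 expression switched on by copper sulfate through the metallothionein promoter; potency is read from the fitted curve at half-maximal effect; nearly all actives have a fitted effect of over 50% in size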
DT40 TDP1 CPT = growth inhibition of DT40 Tdp1-/-;hTDP1 cells with camptothecin (screen for TDP1 inhibitors) | chicken DT40 Tdp1-/-;hTDP1 cells + 20 nM CPT, ATP luminescence, 48 h | Potency, µM (series often up to 46.2 µM), without a hit: at the highest dose activity change, negative = growth inhibition, most hits filed as inhibitors | 420,000 compounds, 12% hits | AID 686979; also: potency is read from the fitted curve at half-maximal effect; nearly all actives have a fitted effect of over 55% in size
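Cell growth measured by CellTiter-Glo luminescence after a minimum 48 h, 37 C compound exposure with 20 nM CPT in Tdp1-knockout DT40 cells stably expressing hTDP1, seeded 400/well; qHTS titration format.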
RORgamma inh = blocks mouse ROR gamma transcriptional activity | AID 2551 | Drosophila S2 Gal4-RORgamma UAS-luciferase reporter, 20 h | 310,000 compounds, 5.4% hits | Potency, µM (doses to about 53.6 µM), without a hit: top-dose activity change, negative = inhibition, most hits filed as inhibitors | P51450; also: potency is read from the fitted curve at half-maximal effect; nearly all actives have a fitted effect of over 60% in size
Target sequence (P51450 whole entry, looked up, the tested form may be a part): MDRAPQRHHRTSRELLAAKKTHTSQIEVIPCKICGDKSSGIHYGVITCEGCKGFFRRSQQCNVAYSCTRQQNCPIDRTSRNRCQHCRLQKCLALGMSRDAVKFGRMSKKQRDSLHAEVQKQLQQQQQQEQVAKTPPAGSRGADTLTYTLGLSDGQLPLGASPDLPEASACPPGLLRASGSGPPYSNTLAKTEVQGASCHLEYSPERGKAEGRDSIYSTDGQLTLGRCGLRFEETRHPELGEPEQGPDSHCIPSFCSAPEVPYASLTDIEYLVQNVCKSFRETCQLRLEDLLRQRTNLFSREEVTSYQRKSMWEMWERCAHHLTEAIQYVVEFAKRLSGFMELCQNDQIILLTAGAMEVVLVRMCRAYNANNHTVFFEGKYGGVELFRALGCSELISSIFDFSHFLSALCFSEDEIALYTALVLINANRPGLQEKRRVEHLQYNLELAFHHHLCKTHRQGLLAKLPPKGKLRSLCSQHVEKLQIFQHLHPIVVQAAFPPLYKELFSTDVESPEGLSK
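A Gal4/UAS one-hybrid system in insect cells: metallothionein-promoter Gal4–ROR gamma fusion plus Photinus luciferase reporter. Copper sulfate 700 uM final, 20 hr ambient incubation, luminescent detection after 10 min with reagent.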
IL-1B inflam inh = inflammasome signaling inhibition, IL-1 beta readout. 360,000 compounds, 4.7% hits. THP-1 LPS/ATP IL-1B secretion, AlphaLISA, 16 h; active compounds read low. activity change, % at 57.5 µM; in the data active = activity change below about -50%; inconclusive = mostly about -30% to -49%
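Secreted IL-1B measured by AlphaLISA bead assay after 16 h compound exposure of THP-1 cells; compounds (final up to 57.5 uM) added 1 h before LPS (250 ng/mL) and ATP (1.25 mM) stimulation; lower signal means less secretion.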
* = called active by the depositor; u = inconclusive; x = not tested or not shown; ! = a repeat was not active; [ ] = remark or other dose. Compounds with a hit are over-represented: about 21% of the library has one in this group of screens. Unless noted, calls follow the shape of the dose curve; as a rule, active = well fitted curve in the direction sought with a large enough effect; inconclusive = small, poorly fitted or top-dose-only effect, or another doubt; inactive = no such curve, though single readings can be large; an effect the other way counts as inactive or inconclusive. % is scaled to controls: 0 for no effect and ±100 for the full control effect.

SMILES	ELG1 repair inh	DT40 TDP1 no CPT	VP16 counter	DT40 TDP1 CPT	RORgamma inh	IL-1B inflam inh
Cc1ccccc1-c1cc2c(nn1)-c1ccccc1C2=O	u	u	8.91µM*	u	10µM*	32.3
CO[C@H]1CN(C)C(=O)c2cc(NC(=O)C3CCCC3)ccc2OC[C@@H](C)NC[C@H]1C	x	1.8%	x	16.8%	x	-17.9
Clc1ccc(Cl)c(OCCCCN2CCCCC2)c1	-3.3%	u	-9.3%	18.4µM*	-18.1%	0.0
CC(=O)c1ccc(S(=O)(=O)N2CCn3cccc3C2c2ccccc2F)cc1 (stereo unspecified)	x	-43.7%	x	u	x	x
CCOc1ccc(S(=O)(=O)N2CCCCC2)cc1NC(=O)c1ccccc1	x	u	x	-3.7%	x	-1.0
CCCCCCCNC(=O)C1(CC2CC(c3ccc(Cl)cc3)=NO2)CCNCC1 (stereo unspecified)	0.0%	10.3µM*	u	8.2µM*	u	-84.1*
O=C(Nc1c(-c2ccccc2)nc2ccccn12)c1cccc(F)c1	3.0%	-30.4%	17.8%	-7.2%	-2.2%	-22.6
COc1ccc(CSCC(=O)N/N=C/c2ccccc2O)cc1	u	2.59µM*	3.16µM*	2.91µM*	0.708µM*	115.4
COc1ccc(/C=C/C(=O)N2c3ccccc3Sc3ccc(C(F)(F)F)cc32)cc1	u	18.4µM*	-13.1%	u	18.7%	-3.2
CCN(CC)CCn1c2ccccc2c2n[nH]c(=S)nc21	6.6%	-11.5%	x	3.8%	x	33.5
OCC1OC(O)C(O)C(O)C1O (stereo unspecified)	x	x	-4.2%	x	8.6%	x
Cc1nn(-c2ccccc2)c(C)c1NC(=O)COC(=O)CC(C)c1ccccc1 (stereo unspecified)	11.5%	u	x	-11.1%	x	3.6
COc1cc(C#Cc2c(-c3cncn3C)n(C)c3ccc(-c4ccc(CN5CCOCC5)cc4)cc23)cc(OC)c1	u	8.2µM*	x	5.8µM*	x	-25.7
CC1CCCC(NC(=O)c2cccc(S(=O)(=O)N3CCN(c4ccccc4)CC3)c2)C1C (stereo unspecified)	u	13µM*	x	18.4µM*	x	11.8
CC1=C(C(=O)Nc2ccccc2C(=O)N2CCC(C)CC2)SCCO1	-3.3%	-14.7%	-1.9%	-22.3%	-13.9%	-7.6
CCO[C@H](Cc1ccc(OCCc2ccc(OS(C)(=O)=O)cc2)cc1)C(=O)O	x	0.1%	x	-5.5%	x	x
COc1cc(C#N)ccc1OCC(=O)Nc1cccc(S(=O)(=O)N2CCCC2)c1	-26.9%	u	0.6%	u	-3.3%	0.0
COc1cc2c(cc1OC)C(c1ccc(C)cc1)NC(=O)C2 (stereo unspecified)	2.9%	1.1%	5.6%	-10.8%	-21.6%	-61.4*
CN1CCN(C(=S)c2cn(Cc3ccccc3)c3ccccc23)CC1	-0.8%	-24.9%	-1.1%	u	u	22.5
COc1cc(OC)c2c(-c3cccc(-c4ccc(CO)cc4)c3)cc(=O)oc2c1	u	0.581µM*	u	1.3µM*	-37.8%	5.0
O=C(OCN1C(=O)c2ccccc2C1=O)c1ccc(Cl)nc1	-2.9%	-8.2%	2.5%	-13.2%	-8.0%	9.5
O=C(Nc1ccccc1)c1ccc(Nc2c([N+](=O)[O-])cc([N+](=O)[O-])c3ccccc23)cc1	u	10.3µM*	2.1%	7.31µM*	14.2%	7.0
CCOC(=O)C1CCC(CN(Cc2c(Cl)cccc2Cl)S(=O)(=O)c2ccc(Cl)cc2)CC1 (stereo unspecified)	x	20.6µM*	x	u	x	x
CCOC(=O)C(=Cc1ccc(Br)cc1)C(=O)OCC	u	2.91µM*	u	11.6µM*	14.1µM*	-96.9*
O=C(CSc1ccc(-c2ccc(F)cc2)nn1)N1CCCc2ccccc21	u	u	-7.5%	16.4µM*	25.1%	14.0
SMILES	ELG1 repair inh	DT40 TDP1 no CPT	VP16 counter	DT40 TDP1 CPT	RORgamma inh	IL-1B inflam inh
Cc1ccc(N(C)S(=O)(=O)c2nnc(NC(=O)C3CCCCC3)s2)cc1	x	-11.2%	x	4.0%	x	x
CC(=O)N1CCCN(Cc2cn(-c3cccc(C)c3)nc2-c2cccc(F)c2)CC1	-8.2%	16.4µM*	-13.1%	u	7.6%	-22.9
C[C@H](CO)N1C[C@H](C)[C@H](CN(C)C(=O)Nc2ccccc2)OCc2cnnn2CCCC1=O	x	-12.6%	x	8.0%	x	9.3
CCOc1ccc(OCC)c(NC(=O)CCc2nc3cccnc3n2-c2ccccc2)c1	x	u	x	20.6µM*	x	x
CC1=C(C(N)=O)C(c2cccc(Br)c2)n2nc(SCc3ccccc3)nc2N1 (stereo unspecified)	x	-0.1%	x	-13.4%	x	x
O=C1OC2(c3ccccc31)c1cc(I)c(O)c(I)c1Oc1c2cc(I)c(O)c1I	-20.5%	u	-22.2%	-30.0%	-30.2%	x
O=C(O)CSc1nnc(-c2ccncc2)n1-c1ccc(Cl)cc1	-1.3%	-9.7%	-2.9%	11.7%	-4.7%	16.5
COc1ccc(/C=N/NC(=O)c2cccc([N+](=O)[O-])c2)cc1OS(=O)(=O)c1ccccc1	x	16.4µM*	u	u	u	-18.8
Cc1c(C(=O)O)oc2ccc(S(=O)(=O)NCc3ccccc3)cc12	9.2µM*	-8.6%	-0.6%	-0.5%	23.8%	0.2
O=C(COc1ccc(F)cc1Cl)Nc1cccc(S(=O)(=O)N2CCCCCC2)c1	u	u	x	u	x	-11.7
N#CCCn1c2ccccc2c2nc3ccccc3nc21	-19.6%	9.2µM*	-2.7%	u	14.3%	-91.4*
C[C@H](CO)N1C[C@H](C)[C@@H](CN(C)C(=O)NC2CCCCC2)Oc2ccc(NS(=O)(=O)c3ccccc3)cc2C1=O	15.7%	-18.3%	x	-18.0%	x	-11.6
C/C(=N\NC(=O)c1cccs1)c1c(O)cc(C)oc1=O	u	0.9%	5.01µM*	-12.5%	4.47µM*	0.8
Cc1cc(C)nc(N/N=C/c2ccccc2Cl)n1	u	-24.7%	u	-25.5%	u	-25.9
Cc1cc(C)n(-c2nc3ccccc3c(=O)n2OCC(=O)OCc2ccccc2)n1	u	5.8µM*	2.51µM*	5.8µM*	0.562µM*	73.4
COC(=O)c1ccc(N2CCN(S(=O)(=O)c3ccc(C)cc3)CC2)c([N+](=O)[O-])c1	-25.5%	20.6µM*	-10.6%	18.4µM*	u	7.9
O=C(CSc1ccc(Cl)cc1)Nn1cnnc1	2.5%	u	0.8%	18.4µM*	-14.3%	-5.3
Cn1c(C(=O)Nc2ccc(Cl)cc2)cc2cc(Cl)ccc21	3.5%	-11.3%	-20.9%	-24.8%	-22.0%	57.2
CCn1c(C(C)NC(=O)c2cccc(C)c2)n[nH]c1=S (stereo unspecified)	1.9%	0.0%	-18.5%	6.5%	-31.6%	0.6
